# Among all 68,000 compounds or so, about 2,700 (4%) showed an effect of 50% or more. The list comes from a sample in which strong results are over-represented; it also holds similar structures and randomly drawn compounds.
# Test system: Plasmodium berghei
# Test: Screen against P. berghei liver stage (PbLuc), transformed with Luciferase, at 2uM
# Type: functional, HepG2
# Details: tested at 2 uM
row,SMILES,INHIBITION [%]
1,Fc1ccc(C(CNc2ccncn2)N2CCCC2)cc1 (centres undefined),30.93
2,CNc1cc(C2CN(Cc3coc(C)n3)CCO2)nc(C)n1 (centres undefined),-13.51
3,CCCN(CC(F)F)c1cc(COC)nc2ncnn12,-6.73
4,O=C(Nc1ccccc1C(=O)NCCN1CCOCC1)c1ccco1,-4.93
5,O=C(c1ccccn1)N1CCCC(c2ncncc2-c2ccncc2)C1 (centres undefined),39.9
6,O=C(CC1CCCC1)N1CCC(c2nnc(-c3ccccn3)o2)CC1,9.09
7,NC(=O)COc1cccc(CN2CCCC2c2ccc[nH]2)c1 (centres undefined),-4.58
8,CC(C)c1ccc(OCC(=O)NS(=O)(=O)c2cccnc2)cc1,-1.85
9,COc1cccc(OC2CN(C(=O)C3CCCN(C(=O)N(C)C)C3)C2)c1 (centres undefined),52.6
10,CCN(Cc1noc(C2CCC2)n1)C(=O)c1cnc2ccccc2c1,19.53
11,C=C(C)COc1cccc(C(=O)N(C)C(C)c2c(C)n[nH]c2C)c1 (centres undefined),-10.92
12,CN(CCc1ccccn1)C(=O)C1Cc2ccccc2CN1C (centres undefined),31.78
13,CC(NCC(=O)NCC(=O)Nc1ccc(F)cc1)c1cccs1 (centres undefined),16.95
14,CC(C)C(C)NC(=O)CCN1C(=O)CCc2cc(F)ccc21 (centres undefined),31.16
15,Cc1nc([C@H]2C[C@@H]3CCN(Cc4cnn(C)c4)C[C@H]3O2)sc1C,-19.14
16,CN1CC2(CCN(Cc3ncc[nH]3)CC2)CC1=O,73.62
17,CCn1ccnc1CN1CCN(c2ncnc3ccsc23)CC1C (centres undefined),-115.54
18,CN1CC2(CCN(C(=O)c3ccc(=O)n(C)c3)CC2)CC1=O,53.13
19,CC(CCN1CCOCC1)NC(=O)c1cccc(C(F)(F)F)c1F (centres undefined),18.37
20,O=C(C1CCCC1)N1CCC2(CC1)COCCN2CC1CC1,-11.91
21,Cn1c(CS(=O)(=O)Cc2ccc(Cl)cc2)cc(=O)n(C)c1=O,26.34
22,CC(Cc1cn(CCc2nnn[nH]2)nn1)c1ccccc1 (centres undefined),29.41
23,CCc1nc(CN2CCCC(Cn3nc(C)nc3C)C2)no1 (centres undefined),70.27
24,CN(C)CC(=O)N1CCOCC2(C1)CN(c1ccccc1)C(=O)CO2 (centres undefined),17.78
25,O=C(c1c[nH]c(=O)c(Cl)c1)N1CCc2ccccc2C1,-15.11
26,COc1ccc(C(C)NCc2c[nH]nc2C)cc1Br (centres undefined),-8.5

row,SMILES,INHIBITION [%]
1,CC(C)CC(O)C1CCN(C(=O)c2ccc(C(F)(F)F)nc2O)CC1 (centres undefined),72.05
2,CCN(C)C[C@@H]1CN(C(=O)c2cc(C(F)(F)F)n[nH]2)C[C@@H]1CO,51.9
3,CC(C)NC(=O)N1CCOC2(CNC2)C1,44.13
4,O=C(N1CCCC1)N1CCCC2(CCN(c3ccsc3)C2=O)C1 (centres undefined),45.82
5,CCNC(=O)N(C)C(c1cccc(F)c1)c1ccccn1 (centres undefined),51.21
6,Cc1nc(-c2ccoc2)n(CC(=O)N(C)CC(C)C)c1C,64.82
7,CC(C)c1ccc(OCC(=O)N(C)C)cc1,-32.48
8,Cc1ccc(C(=O)N2CCC3(CC2)CCN(CCN(C)C)C3=O)cn1,39.92
9,NC(=O)CN1CCCN(C(=O)c2ccc(SC(F)F)cc2)CC1,2.31
10,Cc1cc(C)nc(N2CCN(Cc3nccn3C)CC2)n1,5.78
11,OC1(CNc2cccc(F)c2)CCNCC1,-14.66
12,Nc1nc(C(=O)NCC2CCC3(CCNCC3)CO2)cs1 (centres undefined),-51.85
13,CC(C)c1nccn1Cc1cc(C(=O)NCC(F)(F)F)n[nH]1,-7.52
14,CN(C)C(=O)c1nc(CN2C(=O)OC[C@@H]2c2ccccc2)no1,18.19
15,Cc1ccc(C(=O)N2C[C@H]3CNC[C@H]3C2)cn1,-53.62
16,Cc1nnc([C@H]2C[C@H]3OCC[C@H]3N(S(=O)(=O)N(C)C)C2)o1,11.18
17,COc1cccc(CCC2CCCN(C(C)=O)C2)c1 (centres undefined),79.21
18,CN(C)C(=O)c1cnc2n1CCN(Cc1ccccc1)C2,-26.24
19,Nc1cc(CCC2CN(Cc3ccc4c(c3)OCCO4)CCO2)ccn1 (centres undefined),23.87
20,CN(C)C(CNC(=O)NCc1cc[nH]n1)c1ccco1 (centres undefined),53.61
21,Cc1ccc(-n2cc(C(=O)N3CCCC(n4cccn4)C3)nn2)cc1 (centres undefined),18.59
22,CC(=O)N1C[C@H]2CCCN(Cc3ccc(C)o3)[C@H]2C1,-41.73
23,CN(CCCOc1ccc(F)cc1)Cc1nc2c(cnn2C)c(=O)[nH]1,-45.72
24,CNC(=O)C1=NOC2(CCN(Cc3nccs3)C2)C1 (centres undefined),5.9
25,Cc1nn(C)cc1-c1cc(C(F)(F)F)c2c(C)nn(CC(=O)O)c2n1,15.91
26,O=C(NCC1(Sc2ccccc2)CC1)c1cc[nH]n1,32.51

row,SMILES,INHIBITION [%]
1,CC(C#N)NS(=O)(=O)c1ccc2c(c1)N(C)CCC2 (centres undefined),-95.81
2,CCC(C)N(Cc1ccsc1)C(=O)c1ccc2[nH]nnc2c1 (centres undefined),38.24
3,CN1C[C@@H](N)C[C@H]1c1nc(-c2ccc3c(c2)OCO3)no1,28.2
4,CC(C)n1ncc2c1NC(=O)CC21C(=O)Nc2c(Cl)ccc(Cl)c21 (centres undefined),-40.36
5,Cc1ccc(C(CC(=O)O)NC(=O)CCc2cccs2)cc1 (centres undefined),-34.12
6,CCCc1cnc(C)nc1N1CCC(Cn2cc(CO)nn2)CC1,9.69
7,Cc1nc(N2CCCC2)nc2c1CN(C(=O)NC(C)C)CC2,60.05
8,COc1cc(N2CCC(c3nccn3Cc3cccnc3)CC2)ncn1,5.82
9,O=C1N(Cc2cccnc2)C[C@H]2CN(S(=O)(=O)c3ccccc3)CCN12,40.83
10,Cc1nc(CCNC(=O)NCc2cccc(N(C)C)n2)cs1,53.45
11,Cc1nc(CCN)cc(N(C)Cc2nc3ccc(F)cc3[nH]2)n1,-3.87
12,Cc1nn(C)c(C)c1C(=O)NCc1ccnc(OCC(F)(F)F)c1,11.09
13,COc1ccc(SC(C)C(=O)N2CCC(C(N)=O)CC2)cc1 (centres undefined),-12.36
14,CC(C)(C)NS(=O)(=O)c1ccc(NC(=O)C2CC2)cc1,17.2
15,Cc1nc(CN(C)C2CCCN(c3cccnn3)C2)oc1C (centres undefined),-6.71
16,CO[C@H]1CC[C@H]2[C@H]1OCCN2C(=O)C1=CCCC1,28.81
17,CCOc1nnc(CN2CCC(c3nc4ccccc4[nH]3)CC2)s1,28.42
18,CCn1ccnc1CN1CCN(C(C)C)CC1C (centres undefined),-49.57
19,CCc1ccc(CN2CCc3[nH]nc(C(=O)N4CCNC(=O)C4)c3C2)o1,-15.83
20,N#Cc1ccc(C(=O)N2CCC3(CC2)C(=O)Nc2ccccc23)cn1,24.88
21,Cc1cc(NC(=O)CN2CCCC2c2noc(C3CC3)n2)n(C)n1 (centres undefined),-30.39
22,CN(Cc1ccc(Cl)c(Cl)c1)C(=O)CNC(N)=O,32.81
23,Cc1ccc(CNc2cnn(CC(F)F)c2)cc1C,55.43
24,CCN1CC(COc2ccc(OC)cc2)Oc2ccncc2S1(=O)=O (centres undefined),18.99
25,Cc1nccn1-c1cccc(N2CCC(OCC3CCCCO3)CC2)n1 (centres undefined),-16.7
26,CN(C)c1ncc(CNC2CC(=O)N(CCc3cccc(Cl)c3)C2)s1 (centres undefined),35.26

row,SMILES,INHIBITION [%]
1,CC(C)c1noc(C(C)N2CCN(Cc3nnc(C4CC4)o3)CC2)n1 (centres undefined),58.52
2,Fc1cccnc1Oc1cc(F)c(CN2CCCC2)c(Cl)c1,-42.73
3,COC(=O)c1ccc2ccn(CC3CCCCO3)c(=O)c2c1 (centres undefined),-32.35
4,Cc1cccc(N2CC[C@H]3[C@H]2CCN3C(=O)c2cnn(C)c2)n1,3.56
5,CC(CNC(=O)N1CCN(CC(F)F)CC1)Cc1cccs1 (centres undefined),-47.2
6,O=C(c1ccc(-n2cnnc2)cc1Cl)N1CCCC(O)(CO)CC1 (centres undefined),58.57
7,CN(C)C(=O)Cc1ccccc1NCc1nc(Cc2ccccc2)no1,-12.95
8,O=c1[nH][nH]cc1-c1ccnc(NCCc2cccnc2)n1,7.4
9,Cc1nn2cc(CCNC(=O)c3cc(C(C)C)nn3C)nc2s1,-8.8
10,Cc1nc(N)ncc1C(=O)N1CCCC1(C)C(=O)N(C)C (centres undefined),50.17
11,COC(=O)[C@H](C)NC(=O)c1nc(C2CC2)n(-c2ccccc2Cl)n1,13.65
12,CC1CCCN(Cc2cccc(C(=O)Nc3nccs3)c2)C1 (centres undefined),63.46
13,CCC1CN(C(=O)COc2ccc(C(=O)NC3CC3)cc2)CCO1 (centres undefined),32.93
14,CCN(Cc1cccs1)C(=O)c1ccc(=O)n(C)c1,50.59
15,Cc1ncc(-c2ccnc(NCCO)n2)c(C2CCCCC2)n1,-38.58
16,COCCNC(=O)Nc1ccc(-n2cncn2)c(F)c1,0.26
17,Cc1cc(-c2cnc(N3CCSCC3)nc2-c2ccc(C)s2)on1,-48.18
18,Cc1nc(CCNC(Cc2ccncc2)C(F)(F)F)cs1 (centres undefined),-2.89
19,Cc1cc(C)n(CC2CN(CC(=O)N3CCC3)CCO2)n1 (centres undefined),-9.17
20,COc1ccc(CN2CCc3sccc3C2C)cc1CN1CCOCC1 (centres undefined),56.39
21,CC(C)n1nc(Cn2cccn2)c2c1CN(CC1CCOC1)C2 (centres undefined),20.2
22,CC(C)c1nc(CN2CCCC2Cn2cccn2)no1 (centres undefined),-97.56
23,CCN(CC)CCCC(C)NC(=O)c1ccccc1-n1cccn1 (centres undefined),19.33
24,CC(CCN1CCC(n2cc(CCO)nn2)CC1)c1ccccc1 (centres undefined),30.89
25,O=C(c1ccc2c(c1)OCO2)N1CCCC(Nc2ccc(F)cc2)C1 (centres undefined),47.67
26,CC(C)N1CCOC[C@H]1c1nc(-c2ccncc2)c[nH]1,54.56
